The values below come from PubChem BioAssay (Tox21).

Assay [1] can be described thus: qHTS assay to identify small molecule antagonists of the estrogen receptor alpha (ER-alpha) signaling pathway using the BG1 cell line in the presence of 0.1 nM 17-beta-estradiol - cell viability counter screen (AID 1259241). Further: nearly all actives have a fitted effect of over 40% in size. Further: potency means the concentration at half of the fitted maximal effect. The procedure, abridged: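 Live-cell protease activity (CellTiter-Fluor fluorescence, 30 min) was read in the same wells after VM7Luc4E2 cells had been exposed to compounds with 0.1 nM 17beta-estradiol for 22 hr at 37C.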

The nature of assay [2]: qHTS assay to identify small molecule antagonists of the androgen receptor (AR) signaling pathway using the MDA cell line in the presence of 0.5 nM R1881 - cell viability counter screen (AID 1259242). Further: nearly all actives have a fitted effect of over 45% in size. The procedure, abridged: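 Concentration-response screen of compounds for toxicity in MDA-kb2 reporter cells: 16 hr at 37C with 0.5 nM R1881, endpoint live-cell protease fluorescence measured in the reporter wells.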

The nature of assay [3]: qHTS assay to identify small molecule HDAC inhibitors (AID 1259364). Further: potency means the concentration at half of the fitted maximal effect.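 Further: wild-type HCT-116 cells with endogenous class I/II HDAC activity; nearly all actives have a fitted effect of over 45% in size.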 The procedure, abridged: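 Screening used wild-type human colon HCT-116 cells incubated overnight, dosed with compounds for 2 hours, and assayed with a homogeneous luminogenic HDAC I/II reagent for 30 minutes at room temperature.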
Assay [4] in a line: qHTS assay to identify small molecule HDAC inhibitors - cell viability counter screen (AID 1259365). Further: series mostly up to about 92 µM; nearly all actives have a fitted effect of over 50% in size. In short, it runs like this: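 HCT-116 (wild type), 1,500 cells/well, overnight 37C/5% CO2; compound in DMSO 2hr; CellTiter-Glo 30min RT; luminescence read.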
Assay [5] can be described thus: qHTS assay to identify small molecule agonists of the sonic hedgehog signaling (Shh) pathway - cell viability counter screen (AID 1259366). Further: nearly all actives have a fitted effect of over 50% in size. Further: potency means the concentration at half of the fitted maximal effect. In short, it runs like this:
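CellTiter-Fluor fluorescence read-out, 1 hr at 37C, added after 23hr compound exposure. Cells: 3T3 Gli1-Luc, an NIH/3T3 clone with stably integrated Gli1-Luc reporter, plated 4hr before compound.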

Assay [6] can be described thus: qHTS assay to identify small molecule antagonists of the sonic hedgehog signaling (Shh) pathway - cell viability counter screen (AID 1259367). Further: nearly all actives have a fitted effect of over 55% in size. In short, it runs like this:
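Viability was read by CellTiter-Fluor fluorescence in the same wells, reagent added 23 hr into compound treatment and incubated 1 hr at 37C. The 3T3 Gli1-Luc reporter cells (2,000/well) received conditioned medium after compound and ran 24 hr.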

Assay [7] in a line: qHTS assay to identify small molecule agonists of the sonic hedgehog signaling (Shh) pathway (AID 1259368; calls by dose curve;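 further: NIH/3T3-derived 3T3Gli1-Luc cells carrying a stable Gli1-driven firefly luciferase reporter; series mostly up to about 92 µM; nearly all actives have a fitted effect of over 15% in size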). The procedure, abridged:
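Hedgehog pathway agonism scored by increased firefly luciferase luminescence in 3T3Gli1-Luc cells treated 24 hr at 37 C; detection used a 30 min room-temperature reagent incubation.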

A short description of assay [8]: qHTS assay to identify small molecule antagonists of the sonic hedgehog signaling (Shh) pathway (AID 1259369; calls by dose curve; further: nearly all actives have a fitted effect of over 45% in size; further: potency means the concentration at half of the fitted maximal effect). In short, it runs like this: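 NIH/3T3 stable Gli1-Luc clone, 2,000 cells/well, 4hr settle; cpd + conditioned medium 24hr; Luc reagent 30min RT; luminescence.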
Assay [9] in a line: qHTS assay to identify small molecule agonists of the estrogen receptor beta (ER-beta) signaling pathway - cell viability counter screen (AID 1259380). Further: nearly all actives have a fitted effect of over 30% in size. Further: potency means the concentration at half of the fitted maximal effect. The procedure, abridged:
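Measured: luminescence from CellTiter-Glo after 30 min at room temperature, added to wells already read for the LiveBLAzer FRET reporter (2 hr substrate); ER-beta-UAS-bla HEK293T cells had 16 hr compound treatment at 37C, 5% CO2.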

Assay [10] in a line: qHTS assay to identify small molecule antagonists of the estrogen receptor beta (ER-beta) signaling pathway - cell viability counter screen (AID 1259382). Further: nearly all actives have a fitted effect of over 55% in size. Further: potency means the concentration at half of the fitted maximal effect. In short, it runs like this: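 Readout: luminescence, CellTiter-Glo, same wells as bla assay. System: ER-beta-UAS-bla GripTite HEK293T, 2% charcoal-stripped FBS. Exposure: compounds plus 1nM 17-beta-estradiol, 16 hr, 37C.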

The nature of assay [11]: qHTS assay to identify small molecule agonists or antagonists of the thyroid stimulating hormone receptor (TSHR) signaling pathway - wild type cell line counter screen (AID 1259384; calls by dose curve). In short, it runs like this:
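Counter screen in untransfected Hek293: compounds (15-point titration, triplicate) plus phosphodiesterase inhibitor Ro20-1724 added after 18 h plating; 30 min RT. Intracellular cAMP via competitive d2/cryptate immunoassay, 1 h incubation.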

Assay [12] concerns the target Thyrotropin receptor (Homo sapiens) (UniProt P16473). Description: qHTS assay to identify small molecule antagonists of the thyroid stimulating hormone receptor (TSHR) signaling pathway (AID 1259385; calls by dose curve; further: nearly all actives have a fitted effect of over 20% in size; further: potency means the concentration at half of the fitted maximal effect). In short, it runs like this:
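Antagonist mode: compound-treated TSHR-expressing HEK293 cells were stimulated with 1.5 ng/mL TSH (final) in presence of Ro20-1724 for 30 min at RT. HTRF cAMP detection after 1 h; each compound tested at 15 concentrations, triplicate.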

Assay [13] has as its target Estrogen receptor (Homo sapiens) (UniProt P03372). Description: qHTS assay to identify small molecule antagonists of the estrogen receptor alpha (ER-alpha) signaling pathway using the BG1 cell line in the presence of 0.1 nM 17-beta-estradiol (AID 1259244). Further: nearly all actives have a fitted effect of over 50% in size. In short, it runs like this: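 Compounds were tested against 0.1 nM (final) 17beta-estradiol in VM7Luc4E2 cells, which express full-length ER-alpha and an ERE-luciferase reporter; luminescence was recorded following 22 h exposure.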

A short description of assay [14]: qHTS assay to identify small molecule phospholipidosis (PLD) inducers (AID 1259344; active means well fitted curve in the direction sought with a large enough effect; an effect the other way counts as inactive or inconclusive). In short, it runs like this: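 Phospholipid accumulation was scored by imaging: fixed, Hoechst-counterstained HepG2 cells stained with LipidTOX Red after 24 h compound exposure at 37 C. Read-outs were pit count and pit intensity per well or per cell, with amiodarone and DMSO controls.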

Assay [15] in a line: qHTS assay to identify small molecule agonists of the androgen receptor (AR) signaling pathway in the presence of an antagonist - cell viability counter screen (AID 1259379). Further: nearly all actives have a fitted effect of over 25% in size. Further: potency means the concentration at half of the fitted maximal effect. The procedure, abridged:
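MDA-kb2 viability measured by CellTiter-Fluor fluorescence in the same wells as the luciferase signal; nilutamide 3.0uM final; 15-point compound titration; 16 hr at 37C.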

Assay [16] concerns the target Estrogen receptor (Homo sapiens) (UniProt P03372). Description: qHTS assay to identify small molecule agonists of the estrogen receptor alpha (ER-alpha) signaling pathway in the presence of an antagonist (AID 1259383; calls by dose curve; further: top concentration of the series differs between compounds; nearly all actives have a fitted effect of over 15% in size). The procedure, abridged: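 Quantitative HTS confirmation: compounds titrated at 15 concentrations onto estrogen-deprived VM7Luc4E2 cells carrying a four-ERE luciferase construct, with ICI-182,780 present at 10.0nM final. Signal is luminescence after 22hr exposure.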

Assay [17] addresses Estrogen receptor beta (Homo sapiens) (UniProt Q92731). Put plainly: qHTS assay to identify small molecule agonists of the estrogen receptor beta (ER-beta) signaling pathway (AID 1259377; active means well fitted activation curve with a large enough effect in the signal ratio in the repeat runs, not every such curve was filed as active; the % refers to the signal ratio). In short, it runs like this: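 Beta-lactamase reporter readout: fluorescence of LiveBLAzer B/G FRET substrate after 2 h at room temperature, following 16 h compound treatment of ER-beta-UAS-bla HEK293T cells at 37C in 2% charcoal-stripped FBS medium.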

Assay [18] concerns the target Androgen receptor (Homo sapiens) (UniProt P10275). Description: qHTS assay to identify small molecule antagonists of the androgen receptor (AR) signaling pathway using the MDA cell line in the presence of 0.5 nM R1881 (AID 1259243). Further: potency means the concentration at half of the fitted maximal effect; nearly all actives have a fitted effect of over 50% in size. The procedure, abridged: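 With R1881 held at 0.5 nM (final), compound effects on MMTV-luciferase expression in MDA-kb2 cells were scored by luminescence after a 16 hr, 37C incubation.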

Assay [19] has as its target Estrogen receptor beta (Homo sapiens) (UniProt Q92731). Description: qHTS assay to identify small molecule antagonists of the estrogen receptor beta (ER-beta) signaling pathway (AID 1259378; active means well fitted inhibition curve with a large enough effect in the signal ratio in the repeat runs, not every such curve was filed as active; the % refers to the signal ratio; further: potency means the concentration at half of the fitted maximal effect). The procedure, abridged:
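Antagonist mode: compounds added to beta-lactamase reporter HEK293T ER-beta-UAS cells stimulated with E2 (1nM final), 16 hr at 37C. LiveBLAzer B/G FRET substrate, 2 hours room temperature, fluorescence read-out.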

Assay [20] addresses Androgen receptor (Homo sapiens) (UniProt P10275). Put plainly: qHTS assay to identify small molecule agonists of the androgen receptor (AR) signaling pathway in the presence of an antagonist (AID 1259381; calls by dose curve; further: nearly all actives have a fitted effect of over 15% in size). In short, it runs like this: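 Luminescent ONE-Glo read, 30min at room temperature, follows 16hr compound exposure (15 concentrations) of MDA-kb2 cells at 37C, 0% CO2, with nilutamide added at 3.0uM final.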

Several values for one entry are separate records, joined by “and”; a condition that tells them apart may be missing. Identical values can stand only once. Records with an inconclusive call do not appear. More than one record can exist for a structure, and the calls need not agree. Activity calls are given as the source filed them. Unless noted, the call rests on the fitted dose curve; in most records, active means well fitted curve in the direction sought with a large enough effect in the repeat runs; inconclusive means weak or mixed curves; inactive means no such curve, though single readings can be large; an effect the other way counts as inactive or inconclusive.

Chain of Androgen receptor (Homo sapiens) (P10275 whole entry, looked up): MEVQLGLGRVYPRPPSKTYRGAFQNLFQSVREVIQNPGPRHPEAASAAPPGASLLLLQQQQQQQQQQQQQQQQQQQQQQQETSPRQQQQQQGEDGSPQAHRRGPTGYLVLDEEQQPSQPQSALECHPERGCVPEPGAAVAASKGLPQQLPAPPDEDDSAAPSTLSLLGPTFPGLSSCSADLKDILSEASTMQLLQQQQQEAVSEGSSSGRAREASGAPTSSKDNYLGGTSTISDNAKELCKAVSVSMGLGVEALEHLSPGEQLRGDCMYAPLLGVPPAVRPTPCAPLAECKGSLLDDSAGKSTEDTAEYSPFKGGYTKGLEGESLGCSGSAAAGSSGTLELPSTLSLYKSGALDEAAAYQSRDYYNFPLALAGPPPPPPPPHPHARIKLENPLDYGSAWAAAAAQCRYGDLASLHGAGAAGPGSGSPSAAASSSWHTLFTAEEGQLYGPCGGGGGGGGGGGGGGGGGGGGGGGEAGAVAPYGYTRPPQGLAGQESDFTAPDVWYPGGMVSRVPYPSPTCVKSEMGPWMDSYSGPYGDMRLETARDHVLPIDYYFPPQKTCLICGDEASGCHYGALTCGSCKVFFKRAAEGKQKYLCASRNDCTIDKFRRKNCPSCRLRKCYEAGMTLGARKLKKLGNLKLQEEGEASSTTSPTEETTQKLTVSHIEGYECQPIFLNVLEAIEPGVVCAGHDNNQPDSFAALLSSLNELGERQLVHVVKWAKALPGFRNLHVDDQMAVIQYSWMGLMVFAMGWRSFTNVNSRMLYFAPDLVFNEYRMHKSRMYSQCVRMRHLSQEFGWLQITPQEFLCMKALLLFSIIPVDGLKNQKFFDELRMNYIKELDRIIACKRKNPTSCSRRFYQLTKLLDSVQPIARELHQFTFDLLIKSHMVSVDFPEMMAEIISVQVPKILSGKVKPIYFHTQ
Chain of Estrogen receptor beta (Homo sapiens) (Q92731 whole entry, looked up): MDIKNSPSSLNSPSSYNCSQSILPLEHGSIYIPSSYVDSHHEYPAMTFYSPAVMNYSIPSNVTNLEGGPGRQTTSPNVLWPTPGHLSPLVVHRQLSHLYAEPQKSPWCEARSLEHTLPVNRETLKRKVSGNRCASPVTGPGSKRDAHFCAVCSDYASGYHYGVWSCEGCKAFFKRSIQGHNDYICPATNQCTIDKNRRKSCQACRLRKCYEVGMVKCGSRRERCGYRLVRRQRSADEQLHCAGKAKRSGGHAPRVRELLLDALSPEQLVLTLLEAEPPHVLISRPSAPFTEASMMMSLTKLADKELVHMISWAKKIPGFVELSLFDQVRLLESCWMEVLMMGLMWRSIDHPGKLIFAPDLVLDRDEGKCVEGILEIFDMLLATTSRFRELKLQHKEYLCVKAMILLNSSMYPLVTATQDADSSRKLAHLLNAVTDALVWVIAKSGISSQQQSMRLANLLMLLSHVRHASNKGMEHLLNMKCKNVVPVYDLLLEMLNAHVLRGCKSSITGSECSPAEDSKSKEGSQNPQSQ
Chain of Estrogen receptor (Homo sapiens) (P03372 whole entry, looked up): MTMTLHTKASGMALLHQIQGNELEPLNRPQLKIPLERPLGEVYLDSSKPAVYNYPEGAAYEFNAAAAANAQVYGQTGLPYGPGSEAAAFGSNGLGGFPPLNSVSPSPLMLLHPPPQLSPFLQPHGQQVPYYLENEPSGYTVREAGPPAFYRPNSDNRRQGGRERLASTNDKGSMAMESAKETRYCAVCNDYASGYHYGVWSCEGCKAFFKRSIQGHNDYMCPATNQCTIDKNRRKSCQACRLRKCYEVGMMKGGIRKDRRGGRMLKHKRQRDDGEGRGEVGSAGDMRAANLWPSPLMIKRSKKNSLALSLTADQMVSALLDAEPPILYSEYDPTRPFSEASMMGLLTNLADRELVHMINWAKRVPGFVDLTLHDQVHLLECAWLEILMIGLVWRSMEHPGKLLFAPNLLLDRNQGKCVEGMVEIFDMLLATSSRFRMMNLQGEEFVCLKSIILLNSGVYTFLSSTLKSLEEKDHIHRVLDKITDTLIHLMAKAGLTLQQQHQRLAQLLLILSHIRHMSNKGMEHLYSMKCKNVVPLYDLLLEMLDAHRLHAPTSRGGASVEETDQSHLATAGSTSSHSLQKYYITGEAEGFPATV
Chain of Thyrotropin receptor (Homo sapiens) (P16473 whole entry, looked up): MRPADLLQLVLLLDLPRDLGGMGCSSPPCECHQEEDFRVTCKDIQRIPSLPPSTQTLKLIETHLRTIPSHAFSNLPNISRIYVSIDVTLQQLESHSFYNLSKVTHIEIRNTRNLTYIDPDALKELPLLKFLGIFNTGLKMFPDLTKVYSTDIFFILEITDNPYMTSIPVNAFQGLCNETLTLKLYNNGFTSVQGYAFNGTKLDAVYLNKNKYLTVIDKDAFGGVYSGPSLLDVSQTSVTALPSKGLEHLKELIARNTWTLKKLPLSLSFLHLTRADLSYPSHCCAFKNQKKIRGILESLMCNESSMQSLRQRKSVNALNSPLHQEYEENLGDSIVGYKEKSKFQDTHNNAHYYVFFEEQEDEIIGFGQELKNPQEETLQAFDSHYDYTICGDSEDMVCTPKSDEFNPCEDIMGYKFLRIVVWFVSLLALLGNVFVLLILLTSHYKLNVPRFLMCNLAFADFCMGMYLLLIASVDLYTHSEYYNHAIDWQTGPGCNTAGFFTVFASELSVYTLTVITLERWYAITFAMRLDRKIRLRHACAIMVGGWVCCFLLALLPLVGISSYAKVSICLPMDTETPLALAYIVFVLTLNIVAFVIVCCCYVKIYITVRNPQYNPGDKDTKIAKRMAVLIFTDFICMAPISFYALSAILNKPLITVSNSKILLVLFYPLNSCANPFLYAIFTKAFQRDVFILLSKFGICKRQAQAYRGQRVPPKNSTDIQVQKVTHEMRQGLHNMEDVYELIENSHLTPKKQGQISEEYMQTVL

`OC[P+](CO)(CO)CO`: the Potency result in assay [1], in assay [2], in assay [3], in [4], in assay [5] and in assay [6] was “inactive” each time. In addition, the Potency entry in assay [7], in assay [9], in [10] and in assay [12] was “inactive” each time. Further, the Potency in assay [8] is 31 µM (active) and inactive. The result in [11] was inactive.
For `CC(Cc1ccccc1)NCc1ccccc1Cl` (stereo not drawn), the Potency result in assay [1], in [13], in assay [3], in assay [4], in [5] and in assay [7] was “inactive” throughout. The Potency entry in assay [8], in assay [15], in assay [9], in assay [10], in assay [16] and in assay [12] was “inactive” each time. The result in assay [14] and in [11] was inactive.
Turning to `CCOP(=S)(OCC)SCSc1cc(Cl)ccc1Cl`, the Potency result in [1], in assay [2], in assay [4], in [5], in [7] and in assay [8] was “inactive” in each case. Also, the Potency result in assay [15], in assay [9], in [10], in assay [16] and in assay [12] was “inactive” each time. The outcome in assay [11] was inactive.
For `CC(C)C1(C)N=C(c2ncccc2C(=O)O)NC1=O` (stereo not drawn), the Potency result in assay [1], in assay [2], in assay [3], in assay [4], in assay [5] and in assay [7] was “inactive” throughout. The Potency entry in assay [8], in assay [15], in assay [9], in assay [10], in assay [16] and in [12] was “inactive” each time. Further, the result in assay [11] was inactive.
`CCOC(=O)c1cn2nc(OP(=S)(OCC)OCC)cc2nc1C`: the Potency entry in assay [1], in assay [2], in [3], in assay [4], in [5] and in [6] was “inactive” in each case. Also, the Potency entry in assay [7], in assay [17], in [9], in assay [10] and in assay [16] was “inactive” each time. The compound was called inactive in assay [11].
Take `C[CH2][Hg][S]c1ccccc1C(=O)O`: the Potency in assay [1] was 21.7 µM (active) and 5.96 µM (active); in [18], 7.7 µM (active) and 7.5 µM (active); in [3], 19.3 µM (active) and 23.7 µM (active); in [5] it was 1.72 µM (active) and 1.19 µM (active); in [8] it was 686 nM (active); in assay [19], 3.35 µM (active). In addition, the Potency in assay [15] was 10.9 µM (active) and 13.3 µM (active); in assay [9] it was 2.17 µM (active) and 5.31 µM (active); in assay [10] it was 2.43 µM (active) and 5.31 µM (active); in assay [12] it was 13.7 µM (active) and 29.8 µM (active). Further, the result in assay [14] was inactive. The Potency result in [4], in assay [7], in assay [17] and in assay [20] was “inactive” in each case.
Turning to `O=C(O)C(F)(F)C(F)(F)C(F)(F)C(F)(F)C(F)(F)F`, the Potency result in assay [1], in [2], in [4], in [5], in assay [6] and in assay [7] was “inactive” each time. The Potency entry in assay [8], in assay [17], in assay [19], in assay [9], in assay [10] and in assay [16] was “inactive” each time. Also, in [12], the Potency entry was “inactive”.
Turning to `C=CCN1C[C@H](C)N([C@H](c2ccc(C(=O)N(CC)CC)cc2)c2cccc(OC)c2)C[C@H]1C`, the Potency entry in assay [1], in [13], in assay [3], in assay [4], in assay [5] and in assay [6] was “inactive” throughout. Moreover, the Potency result in assay [7], in assay [8], in [17], in [19], in assay [15] and in [9] was “inactive” in each case. Also, the Potency entry in assay [10], in [16] and in [12] was “inactive” in each case. Also, the compound was called inactive in assay [14] and in [11].
